Several values for one entry are separate records, joined by “and”; a condition that tells them apart may be missing. Equal values may be shown once. Values without a mark were called inactive. Inconclusive results are not listed. Activity calls are given as the source filed them. Unless noted, calls come from the whole dose curve; as a rule, active = well fitted curve in the direction sought with a large enough effect in the repeat runs; inconclusive = weak or mixed curves; inactive = no such curve, though single readings can be large; an effect the other way counts as inactive or inconclusive.

A short description of assay [1]: Human pregnane X receptor (PXR) small molecule agonists, qHTS cell viability counter screen (AID 1346977). Note: nearly all actives have a fitted effect of over 50% in size. Note: potency is the fitted concentration of half-maximal effect. The method, boiled down: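 Tox21 qHTS format; PXR-Luc HepG2, 2,000/well, charcoal-stripped FBS 5%. Cpd exposure 24hr. Read: CellTiter-Fluor fluorescence, multiplexed with luciferase.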
On the technique in general: qHTS replaces the single test concentration by a dilution series.

Assay [2] is described as follows: Caspase-3/7 induction in HepG2 cells by small molecules, qHTS assay (AID 1346978). Note: nearly all actives have a fitted effect of over 15% in size. Note: potency is the fitted concentration of half-maximal effect. The method, boiled down:
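Wild-type HepG2 cells (2,000/well) were settled 5 h at 37 C, 5% CO2, then exposed to compounds in DMSO for 17 h. Caspase-3/7 activity was read by luminescence 30 min after adding Caspase-Glo 3/7 reagent at room temperature.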

A short description of assay [3]: Caspase-3/7 induction in CHO-K1 cells by small molecules, qHTS cell viability counter screen (AID 1346979). Note: nearly all actives have a fitted effect of over 35% in size. Note: potency is the fitted concentration of half-maximal effect. The method, boiled down: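 CellTiter-Fluor viability check, qHTS format: wild-type CHO-K1, 16hr compound treatment, 1hr reagent incubation, fluorescence read.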
The nature of assay [4]: Caspase-3/7 induction in CHO-K1 cells by small molecules, qHTS assay (AID 1346980). Note: nearly all actives have a fitted effect of over 15% in size. The method, boiled down: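 Wild-type cells were seeded at 1,500 per well and settled 5 hr at 37 C, 5% CO2, then exposed to DMSO-dissolved compounds for 17 hr. Caspase-Glo 3/7 reagent was added, and luminescence was read after 30min at room temperature.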
A short description of assay [5]: Caspase-3/7 induction in HepG2 cells by small molecules, qHTS cell viability counter screen (AID 1346981). For activity change, negative = cytotoxicity: series mostly up to about 92 µM. Note: nearly all actives have a fitted effect of over 30% in size. Note: potency is the fitted concentration of half-maximal effect. The method, boiled down: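 The parent HepG2 line is plated at 2,000 cells per well and rested 5 hr before compound pinning from DMSO stocks. Following a 16-hr treatment at 37 C, a fluorogenic live-cell substrate (CellTiter-Fluor) reports viability after 1 hr.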

In assay [6] the target is Nuclear receptor subfamily 1 group I member 2 (Homo sapiens) (UniProt O75469). Description: Human pregnane X receptor (PXR) small molecule agonists, qHTS assay (AID 1346982). Note: nearly all actives have a fitted effect of over 35% in size. Note: potency is the fitted concentration of half-maximal effect. The method, boiled down:
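After plating in 5% charcoal-stripped FBS and a 5 hr rest, PXR-Luc HepG2 cells received compounds in DMSO. Following 24 hr at 37 C, ONE-Glo was added and light output read.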

Assay [7] has the same target. The assay is described as follows: CYP3A4 induction through human pregnane X receptor (PXR) by small molecules, qHTS assay (AID 1346984). Note: nearly all actives have a fitted effect of over 40% in size. The method, boiled down:
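Human PXR activation is tracked via CYP3A4 promoter-luciferase in DPX-2 (HepG2) cells. Compounds treat cells for 24hr at 37C, and luminescence is read after One-Glo.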

For assay [8] the target is unchanged. The assay is described as follows: Human pregnane X receptor (PXR) activation by small molecules, qHTS assay (AID 1346985). Note: nearly all actives have a fitted effect of over 40% in size. Note: potency is the fitted concentration of half-maximal effect. The method, boiled down:
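DPX-2 cells (HepG2 co-transfected with a PXR response element and a CYP3A4-promoter luciferase construct) were seeded at 2,000 per well, rested 5 hr at 37C, then exposed to DMSO-dissolved compounds for 24 hr. Activation was read as luciferase luminescence.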

In assay [9] the target is Cytochrome P450 2D6 (Homo sapiens) (UniProt P10635). The assay is described as follows: Cytochrome P450 Family 2 Subfamily D Member 6 (CYP2D6) small molecule antagonists: luciferase reporter qHTS assay (AID 1671196). For activity change, negative = inhibition: series mostly up to about 120 µM. Note: nearly all actives have a fitted effect of over 50% in size. Note: potency is the fitted concentration of half-maximal effect. In outline:
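Quantitative HTS of Tox21 chemicals against CYP2D6 using a luminescent proluciferin substrate. After NADPH addition, 1 h room-temperature reaction; luminescence recorded 20 min post detection reagent.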
(In a reporter assay the amount or activity of a reporter protein is the signal.)

For assay [10], the target named is Cytochrome P450 2C19 (Homo sapiens) (UniProt P33261). The assay is described as follows: Cytochrome P450 Family 2 Subfamily C Member 19 (CYP2C19) small molecule antagonists: luciferase reporter qHTS assay (AID 1671197). For activity change, negative = inhibition: series mostly up to about 120 µM. Note: nearly all actives have a fitted effect of over 65% in size. Note: potency is the fitted concentration of half-maximal effect. In outline:
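Inhibition of CYP2C19 was scored from loss of luminescence in a P450-Glo proluciferin substrate assay, NADPH-started and run 1 h at 37C, with ketoconazole as positive control.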

Assay [11] concerns the target Cytochrome P450 2C9 (Homo sapiens) (UniProt P11712). Description: Cytochrome P450 Family 2 Subfamily C Member 9 (CYP2C9) small molecule antagonists: luciferase reporter qHTS assay (AID 1671198). For activity change, negative = inhibition: series mostly up to about 120 µM. Note: nearly all actives have a fitted effect of over 50% in size. Note: potency is the fitted concentration of half-maximal effect. In outline: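 CYP2C9 activity was measured with a P450-Glo proluciferin substrate. Enzyme–substrate mix was held with compound for 10 min at room temperature, then NADPH regeneration solution was added for 1 h at 37C. Luciferin product was read as luminescence.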

The target of assay [12] is Cytochrome P450 1A2 (Homo sapiens) (UniProt P05177). The assay is described as follows: Cytochrome P450 Family 1 Subfamily A Member 2 (CYP1A2) small molecule antagonists: luciferase reporter qHTS assay (AID 1671199). For activity change, negative = inhibition: series mostly up to about 120 µM. Note: nearly all actives have a fitted effect of over 50% in size. Note: potency is the fitted concentration of half-maximal effect. The method, boiled down:
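Quantitative high-throughput format using the P450-Glo CYP1A2 system. Reaction initiated by NADPH regeneration solution, 1 h at room temperature, then stopped with detection reagent; luminescence measured 20 min later.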

Assay [13] has as its target Voltage-gated inwardly rectifying potassium channel KCNH2 (Homo sapiens) (UniProt Q12809). The assay is described as follows: Human Ether-a-go-go-Related Gene (hERG) channel small molecule antagonists: fluorescence cell-based qHTS assay (AID 1671200).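 For activity change, negative = inhibition: hERG-expressing U2OS cells given a thallium stimulus after FluxOR II dye loading; series mostly up to about 77 µM.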 Note: nearly all actives have a fitted effect of over 50% in size. Note: potency is the fitted concentration of half-maximal effect. The method, boiled down: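 Kinetic two-minute fluorescence traces, sampled at 1 s, were collected following thallium stimulus of U2OS cells (1000 per well) that had been cultured overnight at 37 C and loaded with FluxOR II.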
A general note: Block of hERG is tested as a sign of cardiac risk.

Assay [14] addresses Thyrotropin-releasing hormone receptor (Homo sapiens) (UniProt P34981). Description: qHTS assay to identify small molecule agonists of the thyrotropin-releasing hormone receptor (TRHR) signaling pathway (AID 1346891; calls by dose curve; note: series mostly up to about 58 µM). The method, boiled down:
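Screening of agonists relied on calcium signalling in HEK293 cells expressing human TRHR: dye loading 2 h at 37 °C preceded compound addition and a 3-min fluorescence time course.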

The target of assay [15] is Nuclear receptor subfamily 1 group I member 2 (Rattus norvegicus) (UniProt Q9R1A7). The assay is described as follows: Rat pregnane X receptor (rPXR) activation by small molecules, qHTS assay (AID 1346983). Note: nearly all actives have a fitted effect of over 20% in size. Particulars: rPXR luciferase reporter cells, One-Glo luminescence, 24 h; max activation: active compounds read high. In outline:
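Cell-based rPXR luciferase reporter assay, 2,000 cells per well, rested 5hr at 37 C before compound addition in DMSO, then 24 hr at 37 C. One-Glo reagent was added and luminescence read after 30 min at room temperature.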

The target in assay [16] is Cytochrome P450 3A4 (Homo sapiens) (UniProt P08684). The assay is described as follows: Cytochrome P450 Family 3 Subfamily A Member 4 (CYP3A4) small molecule antagonists: luciferase reporter qHTS assay (AID 1671201). The method, boiled down: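 Proluciferin-to-luciferin conversion by CYP3A4, NADPH-regenerated, 1 h RT; luminescence read as RLU. Ketoconazole as control.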
Chain of Cytochrome P450 3A4 (Homo sapiens) (P08684 whole entry, looked up): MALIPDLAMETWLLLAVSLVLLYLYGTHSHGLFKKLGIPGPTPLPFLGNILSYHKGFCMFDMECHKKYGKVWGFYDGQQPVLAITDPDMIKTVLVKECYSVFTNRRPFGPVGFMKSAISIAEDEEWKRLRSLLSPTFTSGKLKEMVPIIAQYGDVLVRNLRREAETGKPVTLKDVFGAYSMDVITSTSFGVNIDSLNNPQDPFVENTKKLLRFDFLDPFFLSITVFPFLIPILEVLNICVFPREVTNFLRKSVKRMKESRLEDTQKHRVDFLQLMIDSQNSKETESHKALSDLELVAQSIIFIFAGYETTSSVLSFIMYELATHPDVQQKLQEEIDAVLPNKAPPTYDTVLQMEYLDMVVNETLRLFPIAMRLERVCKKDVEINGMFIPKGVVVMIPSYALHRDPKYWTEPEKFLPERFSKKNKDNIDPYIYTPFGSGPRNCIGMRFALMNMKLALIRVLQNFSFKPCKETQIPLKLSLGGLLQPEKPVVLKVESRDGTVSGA
% is set by controls: 0 for no effect and ±100 for the full control effect.

Chain of Nuclear receptor subfamily 1 group I member 2 (Homo sapiens) (O75469 whole entry, looked up): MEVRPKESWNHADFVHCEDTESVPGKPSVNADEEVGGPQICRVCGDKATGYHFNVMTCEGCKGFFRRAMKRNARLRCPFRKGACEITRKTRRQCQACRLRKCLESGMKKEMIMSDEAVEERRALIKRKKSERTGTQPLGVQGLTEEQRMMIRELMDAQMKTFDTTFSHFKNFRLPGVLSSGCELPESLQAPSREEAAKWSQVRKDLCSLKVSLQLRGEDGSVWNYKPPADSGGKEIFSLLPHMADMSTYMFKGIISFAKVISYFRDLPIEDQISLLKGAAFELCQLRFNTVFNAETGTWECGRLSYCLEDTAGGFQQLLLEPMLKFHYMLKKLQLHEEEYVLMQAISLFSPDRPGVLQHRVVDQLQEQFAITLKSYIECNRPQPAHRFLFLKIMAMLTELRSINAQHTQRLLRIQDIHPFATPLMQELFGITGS
Chain of Cytochrome P450 2C19 (Homo sapiens) (P33261 whole entry, looked up): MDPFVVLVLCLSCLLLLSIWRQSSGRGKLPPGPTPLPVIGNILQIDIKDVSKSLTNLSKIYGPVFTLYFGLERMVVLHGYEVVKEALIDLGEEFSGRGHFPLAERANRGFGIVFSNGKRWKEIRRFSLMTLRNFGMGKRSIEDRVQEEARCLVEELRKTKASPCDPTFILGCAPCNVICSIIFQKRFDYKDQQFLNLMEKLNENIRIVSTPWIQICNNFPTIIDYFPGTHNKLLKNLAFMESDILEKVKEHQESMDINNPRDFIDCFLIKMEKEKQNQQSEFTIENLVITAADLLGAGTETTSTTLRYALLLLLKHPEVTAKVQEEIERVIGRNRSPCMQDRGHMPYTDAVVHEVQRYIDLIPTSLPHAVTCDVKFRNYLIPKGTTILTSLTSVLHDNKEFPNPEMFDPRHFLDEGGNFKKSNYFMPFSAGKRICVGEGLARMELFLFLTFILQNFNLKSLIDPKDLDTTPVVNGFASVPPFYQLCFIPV
Chain of Cytochrome P450 2C9 (Homo sapiens) (P11712 whole entry, looked up): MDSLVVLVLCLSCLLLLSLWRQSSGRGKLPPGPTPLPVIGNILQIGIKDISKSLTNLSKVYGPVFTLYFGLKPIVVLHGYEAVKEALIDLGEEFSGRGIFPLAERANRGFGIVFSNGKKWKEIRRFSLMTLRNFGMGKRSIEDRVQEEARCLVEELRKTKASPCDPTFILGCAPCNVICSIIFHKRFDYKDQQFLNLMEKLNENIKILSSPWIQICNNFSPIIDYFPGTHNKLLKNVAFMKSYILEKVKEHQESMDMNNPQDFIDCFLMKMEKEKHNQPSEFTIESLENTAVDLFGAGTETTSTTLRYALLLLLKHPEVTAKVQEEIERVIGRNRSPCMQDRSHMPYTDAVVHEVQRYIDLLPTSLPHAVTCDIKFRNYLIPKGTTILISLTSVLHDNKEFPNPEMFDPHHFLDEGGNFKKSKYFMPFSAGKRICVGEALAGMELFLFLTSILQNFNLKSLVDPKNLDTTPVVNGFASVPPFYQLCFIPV
Chain of Voltage-gated inwardly rectifying potassium channel KCNH2 (Homo sapiens) (Q12809 whole entry, looked up): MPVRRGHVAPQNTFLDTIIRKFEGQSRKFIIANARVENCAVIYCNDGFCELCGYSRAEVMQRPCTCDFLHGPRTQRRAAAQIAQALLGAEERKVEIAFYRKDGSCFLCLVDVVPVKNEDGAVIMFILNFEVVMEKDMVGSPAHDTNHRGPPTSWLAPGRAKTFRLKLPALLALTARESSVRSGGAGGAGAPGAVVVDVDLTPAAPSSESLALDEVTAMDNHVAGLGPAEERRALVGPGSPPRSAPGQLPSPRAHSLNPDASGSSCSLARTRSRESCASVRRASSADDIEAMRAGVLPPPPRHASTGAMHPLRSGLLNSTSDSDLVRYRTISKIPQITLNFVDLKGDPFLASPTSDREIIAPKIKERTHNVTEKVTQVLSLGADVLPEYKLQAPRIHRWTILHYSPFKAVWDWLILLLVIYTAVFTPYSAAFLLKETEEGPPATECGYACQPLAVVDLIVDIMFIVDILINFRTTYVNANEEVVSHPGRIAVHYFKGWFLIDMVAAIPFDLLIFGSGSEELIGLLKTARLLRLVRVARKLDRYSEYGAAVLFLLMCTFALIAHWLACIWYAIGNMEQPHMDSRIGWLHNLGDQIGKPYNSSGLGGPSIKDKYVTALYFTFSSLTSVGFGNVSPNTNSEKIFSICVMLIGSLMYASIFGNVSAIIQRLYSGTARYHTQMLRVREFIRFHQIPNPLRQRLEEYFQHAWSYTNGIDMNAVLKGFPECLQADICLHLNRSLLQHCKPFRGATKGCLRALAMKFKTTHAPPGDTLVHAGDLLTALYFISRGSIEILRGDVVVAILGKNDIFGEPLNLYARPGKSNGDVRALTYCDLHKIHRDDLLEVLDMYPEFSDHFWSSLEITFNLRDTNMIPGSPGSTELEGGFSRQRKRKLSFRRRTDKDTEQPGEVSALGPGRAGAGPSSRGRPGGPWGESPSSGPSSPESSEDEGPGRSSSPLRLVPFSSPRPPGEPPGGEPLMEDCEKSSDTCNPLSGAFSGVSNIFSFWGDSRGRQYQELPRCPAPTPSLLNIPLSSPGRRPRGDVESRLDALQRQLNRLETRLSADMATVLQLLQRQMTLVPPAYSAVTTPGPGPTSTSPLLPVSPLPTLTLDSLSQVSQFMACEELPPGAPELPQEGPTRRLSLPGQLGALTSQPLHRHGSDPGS
Chain of Cytochrome P450 2D6 (Homo sapiens) (P10635 whole entry, looked up): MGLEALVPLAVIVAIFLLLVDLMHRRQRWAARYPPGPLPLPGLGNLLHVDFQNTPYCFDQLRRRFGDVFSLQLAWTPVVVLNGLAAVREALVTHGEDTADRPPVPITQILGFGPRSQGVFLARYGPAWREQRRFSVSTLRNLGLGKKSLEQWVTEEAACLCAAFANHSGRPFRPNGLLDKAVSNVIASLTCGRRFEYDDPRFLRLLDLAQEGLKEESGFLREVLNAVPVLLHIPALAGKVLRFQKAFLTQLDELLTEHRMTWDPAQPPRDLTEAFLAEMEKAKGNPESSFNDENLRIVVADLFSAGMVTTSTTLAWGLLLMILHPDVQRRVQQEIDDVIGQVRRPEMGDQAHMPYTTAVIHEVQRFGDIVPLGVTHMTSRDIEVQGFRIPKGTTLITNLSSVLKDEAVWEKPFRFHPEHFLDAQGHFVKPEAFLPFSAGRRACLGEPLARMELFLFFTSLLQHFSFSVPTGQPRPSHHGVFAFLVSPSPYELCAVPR
Chain of Cytochrome P450 1A2 (Homo sapiens) (P05177 whole entry, looked up): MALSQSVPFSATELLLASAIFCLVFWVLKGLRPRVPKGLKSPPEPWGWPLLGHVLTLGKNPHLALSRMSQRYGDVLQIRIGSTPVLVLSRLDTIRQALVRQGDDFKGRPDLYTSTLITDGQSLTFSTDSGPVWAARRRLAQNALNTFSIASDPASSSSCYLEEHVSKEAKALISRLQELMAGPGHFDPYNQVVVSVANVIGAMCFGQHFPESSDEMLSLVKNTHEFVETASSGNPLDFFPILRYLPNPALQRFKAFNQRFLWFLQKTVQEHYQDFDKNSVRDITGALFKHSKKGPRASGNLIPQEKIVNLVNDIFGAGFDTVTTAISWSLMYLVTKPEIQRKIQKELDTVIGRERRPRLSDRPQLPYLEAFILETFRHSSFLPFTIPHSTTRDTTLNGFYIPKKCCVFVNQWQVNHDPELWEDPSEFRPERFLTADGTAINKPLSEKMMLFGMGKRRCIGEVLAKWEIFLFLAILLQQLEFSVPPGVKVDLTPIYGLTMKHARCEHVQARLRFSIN
Chain of Thyrotropin-releasing hormone receptor (Homo sapiens) (P34981 whole entry, looked up): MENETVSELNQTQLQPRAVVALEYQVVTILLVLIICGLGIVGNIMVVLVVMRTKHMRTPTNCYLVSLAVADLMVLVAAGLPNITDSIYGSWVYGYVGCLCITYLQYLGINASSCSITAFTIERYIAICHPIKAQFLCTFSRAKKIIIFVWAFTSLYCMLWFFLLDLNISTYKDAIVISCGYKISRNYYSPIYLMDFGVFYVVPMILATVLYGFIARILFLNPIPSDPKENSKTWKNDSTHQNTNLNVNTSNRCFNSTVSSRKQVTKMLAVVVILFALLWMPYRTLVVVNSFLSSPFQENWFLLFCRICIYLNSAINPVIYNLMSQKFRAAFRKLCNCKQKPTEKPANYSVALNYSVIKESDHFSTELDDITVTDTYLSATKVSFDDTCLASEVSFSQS
Chain of Nuclear receptor subfamily 1 group I member 2 (Rattus norvegicus) (Q9R1A7 whole entry, looked up): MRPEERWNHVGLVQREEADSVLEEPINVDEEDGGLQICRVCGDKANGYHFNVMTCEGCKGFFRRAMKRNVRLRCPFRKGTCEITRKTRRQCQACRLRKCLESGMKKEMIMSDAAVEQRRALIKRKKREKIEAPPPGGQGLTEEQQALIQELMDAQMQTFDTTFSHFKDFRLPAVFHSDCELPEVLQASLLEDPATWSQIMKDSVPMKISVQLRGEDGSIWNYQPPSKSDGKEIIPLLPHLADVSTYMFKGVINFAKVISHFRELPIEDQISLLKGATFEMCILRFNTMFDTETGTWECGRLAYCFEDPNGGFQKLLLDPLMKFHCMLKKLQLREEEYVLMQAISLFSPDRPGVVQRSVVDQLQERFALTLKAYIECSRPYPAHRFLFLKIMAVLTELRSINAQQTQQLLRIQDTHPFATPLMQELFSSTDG

As for `Cc1oncc1C(=O)Nc1ccc(C(F)(F)F)cc1`, the Potency entry in assay [1], in [2], in [3], in [5], in assay [7] and in [13] was “inactive” in each case. Also, the call in assay [4] was inactive. Also, the Potency in assay [6] is 12.2 µM (active) and 1.5 µM (active); in assay [8], 0.708 µM (active); in assay [9], 31.7 µM (active); in assay [10], 8.94 µM (active) and 8.71 µM (active); in [11] it was 25.2 µM (active) and 15.5 µM (active); in assay [12], 1.59 µM (active) and 911 nM (active).

Take `COC(=O)c1cc(S(N)(=O)=O)ccc1OC`: the Potency entry in [1], in assay [2], in assay [3], in [5], in [6] and in [9] was “inactive” in each case. In addition, the Potency entry in assay [10], in [11], in assay [12] and in assay [13] was “inactive” each time. In addition, the molecule was classed as inactive in assay [4].

Consider `CO[C@@]12[C@H](COC(N)=O)C3=C(C(=O)C(C)=C(N)C3=O)N1C[C@@H]1N[C@@H]12`, for which the Potency in [1] is 11.9 µM (active); in [2], 11.9 µM (active); in [3] it was 13.3 µM (active); in assay [5] it was 11.9 µM (active); in [12] it was 30.9 µM (active). The call in [4] was inactive. Also, the Potency entry in [6], in [8], in assay [10] and in assay [13] was “inactive” throughout.

For the molecule `C(=C\c1ccccc1)/CN1CCN(C(c2ccccc2)c2ccccc2)CC1`, the Potency entry in [14] and in assay [2] was “inactive” each time. The outcome in assay [4] was inactive. Moreover, the max activation in [15] was 1.1%.

On to `O=C(O)c1c(O)c(-c2ccccc2)nc2ccccc12`, for which the Potency result in assay [1], in assay [2], in [3], in assay [5], in [6] and in [9] was “inactive” each time. For the same molecule, the Potency entry in assay [13] and in assay [16] was “inactive” throughout. Besides, the molecule was called inactive in assay [4]. For the same molecule, the Potency in assay [11] is 30.9 µM (active); in [12] it was 17.4 µM (active).

Take `C/C(=N/NC(=O)c1ccncc1)C(=O)O`: the Potency entry in [1], in [2], in assay [3], in assay [5], in [6] and in assay [9] was “inactive” in each case. In addition, the Potency result in assay [11], in assay [12] and in assay [13] was “inactive” throughout. For the same molecule, in assay [4], the call was inactive.

`CCCCCCCCCOC(C)=O`: the Potency result in [1], in assay [2], in assay [3], in [5], in [6] and in assay [9] was “inactive” throughout. The Potency result in assay [10], in [11], in assay [13] and in assay [16] was “inactive” each time. Moreover, the call in [4] was inactive.

In the case of `CCCCCCCCCCCCCCCCBr`, the activity change, negative = cytotoxicity is -1.37% [at 19 µM] in assay [1], 4.02% [at 19 µM] in assay [3] and 4.64% [at 19 µM] in [5]. Besides, the caspase activation in assay [2] is 2.76% [at 19 µM]. Further, the caspase-3/7 activation in [4] is -0.176% [at 19 µM]. Also, the activation in [6] was -5.34% [at 19 µM]. Moreover, the activity change, negative = inhibition in assay [9] is -8.89% [at 23.6 µM]; in assay [10], 0.164% [at 23.6 µM]; in assay [11], -1.68% [at 23.6 µM]; in assay [13] it was 1.22% [at 15.8 µM]; in assay [16], -0.429% [at 23.6 µM].

For `O=C(CCC1CCN(Cc2ccccc2)CC1)c1ccc2c(c1)NCCCC2`, the Potency entry in assay [14], in [2], in assay [11], in assay [12] and in assay [16] was “inactive” throughout. Further, the molecule was classed as inactive in assay [4]. Further, the Potency in [9] is 8.71 µM (active); in [13], 4.77 µM (active).

With `CCC(Cc1ccccc1)(C(=O)c1ccc(N2CCOCC2)cc1)N(C)C` (stereo not drawn), the Potency result in assay [14], in [2] and in assay [12] was “inactive” in each case. In addition, the result in assay [4] was inactive. Moreover, the Potency in [6] was 30.6 µM (active); in assay [9] it was 7.96 µM (active); in assay [10], 39.9 µM (active); in assay [11], 35.6 µM (active); in [13], 13.8 µM (active).
